G9a block – G9a (human) methyltransferase inhibition; 350,000 compounds, 8.8% hits; G9a H3K9 monomethylation, AlphaScreen, 2 h; AID 504332; Potency, µM (top dose mostly 102 µM), most hits filed as inhibitors; also: nearly all actives have a fitted effect of over 75% in size
Target sequence (Q96KQ7 913-1193 limits assumed): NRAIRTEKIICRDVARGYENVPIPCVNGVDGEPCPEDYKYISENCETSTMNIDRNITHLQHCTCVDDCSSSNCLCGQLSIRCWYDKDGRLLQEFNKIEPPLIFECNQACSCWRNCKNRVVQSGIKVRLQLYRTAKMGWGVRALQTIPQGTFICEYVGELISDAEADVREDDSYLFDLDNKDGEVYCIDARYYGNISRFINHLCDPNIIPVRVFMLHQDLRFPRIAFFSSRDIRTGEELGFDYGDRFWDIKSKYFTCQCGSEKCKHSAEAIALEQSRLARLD
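Chemiluminescent proximity detection of H3K9 monomethylation, read after 10 min bead incubation in the dark. Reaction: 20 nM G9a, 500 nM biotin-H3K9 peptide, 20 uM SAM cofactor, 2 h, room temperature, following 15 min enzyme-compound preincubation.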
PLK1 PBD block – inhibitors of human PLK1 polo-box domain binding | P53350 | Plk1 PBD binding of FITC phosphopeptide, fluorescence polarization | Potency, µM, most hits filed as inhibitors | 360,000 compounds, 2.8% hits | AID 720504; also: series mostly up to about 57 µM; nearly all actives have a fitted effect of over 65% in size
JMJD2A Tudor – JMJD2A Tudor domain (human) inhibition. AlphaScreen JMJD2A-Tudor / H3K4me3 peptide binding. O75164. Potency, µM (series often up to 114 µM), hits mostly inhibitors. 390,000 compounds, 4.4% hits; also: nearly all actives have a fitted effect of over 50% in size
BAZ2B block – BAZ2B (human) inhibition. 360,000 compounds, 4.4% hits. Potency, µM (titrated, usually from 114 µM), actives largely listed as inhibitors. AlphaScreen BAZ2B-H3K14Ac peptide displacement; also: nearly all actives have a fitted effect of over 60% in size
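BAZ2B 50 nM plus b-H3(5-23)K14Ac 50 nM, PBS pH 7.4/0.01% Tween-20, 30 min RT; compound added (max 110 uM), 30 min RT; streptavidin donor/Ni-chelate acceptor beads 10 ug/mL final, 20 min dark; AlphaScreen read.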
HP1b chromo inh – HP1-beta chromodomain-methylated histone interaction inhibition | P83916 | AlphaScreen HP1-beta / biotin-H3K9me3 peptide binding | Potency, µM (titrated, usually from 114 µM), hits mostly inhibitors | 390,000 compounds, 0.56% hits | AID 540317; also: nearly all actives have a fitted effect of over 70% in size
Target sequence (P83916 whole entry, looked up): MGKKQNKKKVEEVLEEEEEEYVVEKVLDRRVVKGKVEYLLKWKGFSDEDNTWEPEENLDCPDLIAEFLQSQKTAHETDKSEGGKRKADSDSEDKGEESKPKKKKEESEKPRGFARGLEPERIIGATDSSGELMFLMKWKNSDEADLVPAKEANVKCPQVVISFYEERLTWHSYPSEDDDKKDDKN
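Compound inhibition of the preformed complex between 50 nM HP1-beta and 50 nM biotinylated H3K9me3 peptide was read by AlphaScreen. Buffer was PBS pH 7.4 with 0.01% Tween-20. Incubations ran 30 min at room temperature, with 10 ug/mL donor/acceptor beads.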
ALOX12 inh – blocks human arachidonate 12S-lipoxygenase | P18054 | purified 12hLO, xylenol orange hydroperoxide absorbance | Potency, µM (titrated, usually from 108 µM), most hits filed as inhibitors | 580,000 compounds, 1.1% hits
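Purified human 12hLO at 150 nM in 25 mM Hepes, 0.01% Triton X-100, pH 7.0, preincubated 15 min at room temperature with compound. Reaction started with 40 uM arachidonic acid, 30 min at room temperature. Hydroperoxide measured by Fe-xylenol orange, 573/405 nm absorbance ratio.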
Hits are given with their value; . = inactive; ? = inconclusive; / = not tested or not shown; [ ] = dose if it differs, or a comment. The list is not random: actives were taken first. Their share in the collection is about 9%. Calls follow the shape of the dose curve; as a rule, active = well fitted curve in the direction sought with a large enough effect; inconclusive = small, poorly fitted or top-dose-only effect, or another doubt; inactive = no such curve, though single readings can be large; an effect the other way counts as inactive or inconclusive.

SMILES | G9a block | PLK1 PBD block | JMJD2A Tudor | BAZ2B block | HP1b chromo inh | ALOX12 inh
Cc1ccc(NC2CCCN(C(=O)CSc3ccccn3)C2)cc1C (configuration not stated) | .[0.501 µM] | 24µM | ? | ? | . | ?
CN1CCN(C2=Cc3cc(Cl)ccc3Sc3cc(F)ccc32)CC1 | 13µM | . | 56µM | 22µM | . | ?
CN(Cc1cc([N+](=O)[O-])ccc1Cl)C(=O)C[n+]1ccccc1 | . | . | . | . | . | .
O=C(CN1CCN(c2ncccn2)CC1)N1CCC2(CCCNC2=O)C1 (configuration not stated) | / | / | / | / | / | .
COc1ccc(C2c3[nH]c4ccccc4c3CCN2C(=O)c2ccc(=O)n(C)n2)c(F)c1 (configuration not stated) | / | . | ? | ? | . | .
COc1ccccc1C(=O)Nc1ccncc1 | . | . | . | . | . | .
CCCCn1cc2c(c1-c1cccc(C)c1)c(=O)n(C)c(=O)n2C | / | . | . | ? | . | ?
Cc1cccc(-c2nc(CN3CCCC(C(=O)NCCc4ccc(Cl)cc4)C3)c(C)o2)c1 (configuration not stated) | ? | / | ? | 56µM | . | ?
O=C(Nc1cccc([N+](=O)[O-])c1)C1C2CCCCC21 (configuration not stated) | / | . | . | . | . | .
CSC1=NCCN1C(=O)c1ccc(C)cc1 | . | . | . | . | . | .
NC(=O)C1CCN(c2nc(-c3cccc(N)c3)cs2)CC1 | ? | / | . | ? | . | .
COCCOc1cc(-c2noc([C@@H]3CCCN3C3CCC3)n2)ccn1 | / | / | / | / | / | .
COc1ccc(OC)c(C(=O)CSc2nnc(-c3cccnc3)n2C)c1 | 18µM | . | . | . | . | ?
Cc1cccc(NCCC(=O)c2ccc(Br)cc2)c1 | . | . | ? | ? | . | .
Cn1nccc1NC(=O)NC(=O)c1c(Cl)cccc1Cl | . | . | . | . | . | .
Cc1cc(F)ccc1S(=O)(=O)Nc1ccc(N2CCCC2)c(F)c1 | / | / | / | / | / | 4µM
COCCCNC(=S)NNC(=S)Nc1ccc(OC)cc1 | / | . | 1.8µM | . | ? | .
COc1cc2ncnc(NCc3ccc4c(c3)OCO4)c2cc1OC | .[12.7 µM] | . | . | . | . | .
CCC(=O)c1ccc(OCC(O)CNCc2ccc(F)cc2)cc1 (configuration not stated) | . | . | . | . | ? | .
CC(C)Sc1nc2c(c(=O)[nH]c(=O)n2C)n1CC(O)COc1ccccc1 (configuration not stated) | 22.4µM | 23.8µM | . | . | . | .
O=C(N/N=C/c1ccnc2ccccc12)c1ccccc1O | . | . | 100µM | . | . | .
O=C(CSc1ncccc1C(=O)O)NC12CC3CC(CC(C3)C1)C2 | 32µM | . | . | ? | . | 22µM
COc1ccc(NC(=O)CCS(=O)(=O)c2nc(-c3ccc4c(c3)OCO4)cc(C(F)(F)F)n2)cc1OC | 11µM | / | . | . | . | .
O=C(Nc1cccc(-c2ccc(F)cc2)c1)C1CCCN(C(=O)c2cccnc2)C1 (configuration not stated) | / | / | / | / | / | .
COc1ccc(OCc2nc3ccc(S(=O)(=O)Nc4ccccc4Cl)cc3[nH]2)cc1 | . | . | 40µM | . | . | .
SMILES | G9a block | PLK1 PBD block | JMJD2A Tudor | BAZ2B block | HP1b chromo inh | ALOX12 inh
CCCCc1n[nH]c(=S)n1Cc1ccc(C)cc1 | 1.8µM | . | 14µM | . | . | ?
Cc1cccc(N2CCN(S(=O)(=O)c3c(C)[nH]c(C)c3C(=O)N3CCCCC3)CC2)c1C | . | . | . | . | . | .
COc1cc(NC(=O)CCc2nnc3ccc(N4CCN(c5cccc(OC)c5)CC4)nn23)cc(OC)c1 | . | . | . | . | . | .
O=C1NN(c2ccccc2)C(=O)/C1=C\c1ccc(-c2cc([N+](=O)[O-])ccc2O)o1 | / | ? | 50µM | 32µM | 45µM | ?
CNC(=O)[C@@H](c1ccccc1F)N1CCC[C@H]1C(=O)NC1CC1 | / | / | / | / | / | 25µM
CCCOc1ccc(C(=O)NNC(=S)NC(C)=O)cc1 | ? | . | 28.2µM | . | . | .

High-throughput results (PubChem)
